Assay [1] concerns the target Casein kinase I isoform gamma-2 (Homo sapiens) (UniProt P78368). The conditions noted are these: at 1 µM.
The target in assay [2] is Casein kinase I isoform gamma-3 (Homo sapiens) (UniProt Q9Y6M4). Particulars: at 0.1 µM.
The target is the same in assay [3]. Particulars: at 1 µM.
The target of assay [4] is Cyclin-dependent kinase 1 (Homo sapiens) (UniProt P06493). Particulars: at 0.1 µM.
For assay [5] the target is unchanged. Particulars: at 1 µM.
Assay [6] concerns the target Cyclin-dependent kinase 2 (Homo sapiens) (UniProt P24941). Particulars: at 0.1 µM.
The target is the same in assay [7]. The conditions noted are these: at 1 µM.
Assay [8] shares this target. The conditions noted are these: at 0.1 µM. The source holds these as a separate data set.
Assay [9] has the same target. Particulars: at 1 µM. This is another data set of the same source.
Assay [10] concerns the target CDK3/Cyclin E (Homo sapiens) (UniProt P24864+Q00526). Particulars: at 0.1 µM.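 Further: reported percentages are mean inhibition values.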

Structures are written as SMILES.

Casein kinase I isoform gamma-3 (Homo sapiens), sequence (Q9Y6M4 whole entry, looked up, canonical isoform): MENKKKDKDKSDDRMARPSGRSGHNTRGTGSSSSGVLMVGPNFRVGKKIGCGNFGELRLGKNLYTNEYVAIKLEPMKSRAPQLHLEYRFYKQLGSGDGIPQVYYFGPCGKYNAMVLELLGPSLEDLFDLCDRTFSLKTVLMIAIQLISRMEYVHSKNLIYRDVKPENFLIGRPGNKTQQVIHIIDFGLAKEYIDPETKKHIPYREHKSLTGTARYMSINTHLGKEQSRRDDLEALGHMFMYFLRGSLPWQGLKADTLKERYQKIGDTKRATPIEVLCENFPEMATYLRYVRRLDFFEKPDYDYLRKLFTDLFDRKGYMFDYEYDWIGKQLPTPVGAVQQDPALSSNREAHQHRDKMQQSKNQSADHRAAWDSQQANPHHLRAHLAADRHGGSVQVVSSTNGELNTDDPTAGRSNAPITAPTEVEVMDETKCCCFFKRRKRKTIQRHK
Casein kinase I isoform gamma-2 (Homo sapiens), sequence (P78368 whole entry, looked up, canonical isoform): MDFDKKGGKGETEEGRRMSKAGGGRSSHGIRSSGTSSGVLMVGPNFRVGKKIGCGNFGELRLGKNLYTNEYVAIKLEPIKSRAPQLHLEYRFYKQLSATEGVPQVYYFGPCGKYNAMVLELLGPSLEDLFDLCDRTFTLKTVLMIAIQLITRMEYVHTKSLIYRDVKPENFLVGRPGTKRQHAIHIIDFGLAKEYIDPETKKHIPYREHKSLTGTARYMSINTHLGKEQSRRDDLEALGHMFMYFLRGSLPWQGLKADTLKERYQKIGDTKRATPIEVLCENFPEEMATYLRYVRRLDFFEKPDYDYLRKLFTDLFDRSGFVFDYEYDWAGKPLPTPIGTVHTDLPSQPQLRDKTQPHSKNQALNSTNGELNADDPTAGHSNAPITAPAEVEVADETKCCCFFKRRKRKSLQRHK
Cyclin-dependent kinase 1 (Homo sapiens), sequence (P06493 whole entry, looked up): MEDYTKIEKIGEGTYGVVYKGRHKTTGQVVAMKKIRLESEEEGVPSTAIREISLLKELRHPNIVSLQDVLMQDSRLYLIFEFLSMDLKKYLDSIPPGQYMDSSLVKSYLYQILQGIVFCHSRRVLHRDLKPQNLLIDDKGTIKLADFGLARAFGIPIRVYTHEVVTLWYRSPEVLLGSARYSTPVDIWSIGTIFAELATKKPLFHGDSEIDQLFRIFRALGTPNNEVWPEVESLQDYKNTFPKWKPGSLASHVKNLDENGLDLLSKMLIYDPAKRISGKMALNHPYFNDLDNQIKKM
CDK3/Cyclin E (Homo sapiens), sequence (P24864 whole entry, looked up): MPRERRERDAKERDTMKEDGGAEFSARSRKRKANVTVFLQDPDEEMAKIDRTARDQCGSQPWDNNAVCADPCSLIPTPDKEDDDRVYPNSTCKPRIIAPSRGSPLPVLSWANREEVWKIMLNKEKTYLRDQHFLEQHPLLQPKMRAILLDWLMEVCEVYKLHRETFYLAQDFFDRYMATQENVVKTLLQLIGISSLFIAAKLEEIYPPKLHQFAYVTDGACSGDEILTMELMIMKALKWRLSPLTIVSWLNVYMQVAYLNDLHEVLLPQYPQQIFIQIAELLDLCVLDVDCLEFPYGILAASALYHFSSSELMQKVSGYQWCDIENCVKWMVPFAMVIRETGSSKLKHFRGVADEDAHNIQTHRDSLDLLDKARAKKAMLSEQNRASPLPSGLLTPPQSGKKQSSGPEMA
CDK3/Cyclin E (Homo sapiens), sequence (Q00526 whole entry, looked up): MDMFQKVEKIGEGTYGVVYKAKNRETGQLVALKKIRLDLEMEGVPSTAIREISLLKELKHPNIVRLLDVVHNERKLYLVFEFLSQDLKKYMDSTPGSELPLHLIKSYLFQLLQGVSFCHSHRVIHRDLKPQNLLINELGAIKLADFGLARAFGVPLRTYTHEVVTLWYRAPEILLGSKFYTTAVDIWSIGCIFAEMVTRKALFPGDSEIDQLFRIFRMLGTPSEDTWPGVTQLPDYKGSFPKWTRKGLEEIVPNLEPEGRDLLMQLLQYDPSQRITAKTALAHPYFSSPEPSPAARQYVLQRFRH

For orientation: inhibition means the drop in the measured response relative to a control, in per cent. For `Cc1ccc(NC(=O)c2ccnc(N3CCCC3)c2)cc1-c1ccc(C(=O)NCC2CC2)cc1`, the inhibition was 2.39% in [1]; 0.96% in [2]; 2.49% in assay [3]; -0.58% in [4]; 2.14% in assay [5]; -0.92% in [6]. Besides, the inhibition worked out at 2.88% in assay [7], 6.57% in [8], 6.44% in assay [9] and 9.73% in assay [10].
Turning to `NS(=O)(=O)c1ccc(N/N=C2\C(=O)Nc3ccc(C(=O)NCCc4c[nH]cn4)cc32)cc1`, the inhibition worked out at 9.23% in [1]; 5.54% in assay [2]; 16.4% in assay [3]; 30.1% in assay [4]; 76.1% in [5]; 26.9% in [10].
Consider `Cc1nn(C)c2cc(N(C)c3ccnc(Nc4cccc(S(N)(=O)=O)c4)n3)ccc12`, for which the inhibition in assay [1] is 2.93%; in [2], 0.54%; in assay [3], 3.06%; in [4] it was 0.25%; in assay [5] it was 5.8%; in assay [6], -0.61%. Moreover, the inhibition in assay [7] amounted to 2.33%; in assay [8] it was 2.2%; in assay [9] it was 8.5%; in [10] it was 1.91%.
Take `Nc1nc(-c2ccccn2)c(-c2ccc3ncccc3n2)s1`: the inhibition in [1] was found to be 10.1%; in [2], 4%; in assay [3] it was 17.4%; in assay [4] it was 0.79%; in assay [5], 3.13%; in assay [6], 1.62%. For the same compound, the inhibition was found to be 1.29% in assay [7], 4.08% in [8], 5.96% in [9] and 2.27% in [10].
With `O=C1NC(=O)C(c2ccc(Cl)cc2)=C1Nc1ccc(Cl)c(C(=O)O)c1`, the inhibition in [1] was -1.57%; in [2], -0.68%; in assay [3] it was -1.39%; in assay [4], 0.08%; in assay [5], 1.14%; in [6], -1.04%. Besides, the inhibition in assay [7] was -8.99%; in [8] it was -0.37%; in assay [9], 0.53%; in assay [10] it was -0.7%.
`Nc1nc(-c2ccc3c(c2)C(=Cc2cc(Br)c(O)c(Br)c2)C(=O)N3)cs1`: the inhibition in assay [1] was -0.74%; in [2], -2.56%; in [3], 0.95%; in [4] it was 0.71%; in assay [6], 1.38%; in [7], -0.83%. The figures for the inhibition in assay [8], in [9] and in [10] were -0.42%, 2.91% and 0.55%, respectively.
Consider `CC1=C(C(=O)Nc2ccc3[nH]ncc3c2)C(c2ccc(Cl)c(Cl)c2)CC(=O)N1` (stereo not given), for which the inhibition in assay [1] was 1.4%; in assay [2], -0.44%; in assay [3], 1.59%; in assay [4] it was -0.56%; in [5] it was -1.08%; in assay [6] it was 0.45%. In addition, the inhibition in [7] was 4.04%; in assay [8], -0.59%; in assay [9] it was 3.25%; in assay [10] it was -0.69%.
In the case of `COc1cc2c(cc1Nc1nc(N3CCc4ccccc43)c3cc[nH]c3n1)N(C(=O)CN(C)C)CC2`, the inhibition was 2.57% in [1]; 0.55% in assay [2]; 4.52% in assay [3]; 0.08% in assay [4]; 1.02% in assay [5]; 0.42% in assay [6]. The inhibition in [7] is -1.8%; in assay [8], 1.6%; in assay [9], 1.6%; in assay [10], 0.81%.
`O=C(Nc1n[nH]c2nc(-c3ccco3)c(Br)cc12)C1CC1`: the inhibition worked out at 2.51% in assay [1]; 2.64% in assay [2]; 0.87% in [3]; 0.89% in assay [4]; 5.15% in [5]; 3.87% in [6]. The inhibition came to 28.4% in assay [7], 3.75% in assay [8], 9.11% in [9] and 3.8% in assay [10].
For `CC1=C(C(=O)Nc2ccc3[nH]ncc3c2)C(c2ccc(F)cc2)NC(=O)N1` (stereo not given), the inhibition was 1.77% in assay [1]; 0.29% in assay [2]; 0.47% in assay [3]; 0.21% in assay [4]; -0.93% in assay [5]; 3.84% in [6]. Besides, the inhibition in [7] was 7.76%; in [8], 2.47%; in assay [9], 9.24%; in assay [10], 3.12%.
As to `COc1cc2ncn(-c3cc(O[C@@H](C)c4ccccc4Cl)c(C(N)=O)s3)c2cc1OC`, the inhibition was 5.19% in assay [1]; 3.46% in assay [2]; 3.53% in [3]; -0.28% in assay [4]; 2.69% in [5]; -0.85% in [10].
Regarding `O=C1NC(=O)C(N2CCc3ccccc32)=C1c1ccc(Cl)cc1`, the inhibition in [1] was 5.08%; in assay [2] it was 4.47%; in assay [3] it was 3.56%; in assay [4], 1.77%; in assay [5], 3.26%; in [6], -1.05%. For the same compound, the inhibition was 0.31% in assay [7], 5.31% in assay [8], 6.11% in assay [9] and 3.85% in [10].
As for `CCN1CCC(CC(=O)Nc2n[nH]c3nc(-c4cccs4)c(Br)cc23)CC1`, the inhibition in assay [1] was -0.99%; in assay [2], -2.3%; in assay [3] it was 0.47%; in assay [4] it was 0.69%; in assay [5], 5%; in [6] it was 0.61%. The inhibition is 6.41% in [7], -0.6% in assay [8], 5.24% in assay [9] and -0.39% in [10].
As to `COc1ccc(-c2nn3ncccc3c2-c2ccnc(Nc3ccc(Cl)c(C(F)(F)F)c3)n2)cc1`, the inhibition in [1] turned out to be 1.48%; in assay [2], 2.03%; in assay [3], 0.7%; in assay [4], 0.45%; in assay [5], 0.2%; in [6], 1.46%. The inhibition was -2.2% in assay [7], 1.44% in [8], 1.76% in [9] and 1.87% in [10].
In the case of `CCn1c(-c2nonc2N)nc2c(N3CCCC3)nccc21`, the inhibition in assay [1] was -0.7%; in [2] it was -0.94%; in assay [3], -0.62%; in assay [4], 0.79%; in assay [5], 2.89%; in [6], 1%. Further, the inhibition was 0.81% in assay [8], 5.24% in assay [9] and 0.91% in assay [10].
With `O=C1NC(=O)C(c2cccc(Cl)c2)=C1Nc1ccc(O)c(Cl)c1`, the inhibition in [1] stood at 0.54%; in assay [2], 1.06%; in [3], 0.9%; in [4], 0.73%; in assay [5], 7.55%; in assay [6] it was 1.84%. In addition, the inhibition in [7] stood at 6.86%; in [8] it was 2.79%; in assay [9], 10.6%; in assay [10], 3.01%.
On to `COc1ccc(-c2ccncc2)cc1C(N)=O`, for which the inhibition in [1] stood at 3.82%; in assay [2], 3.17%; in assay [3] it was 1.39%; in assay [4], 2.26%; in [5], 0.88%; in assay [6], 3.39%. The inhibition in [7] is 2.68%; in assay [8] it was 3.05%; in [9], 4.66%; in assay [10], -2.82%.

The values above are taken from ChEMBL document CHEMBL1961873, “Compounds: GSK PKIS; Assays: Nanosyn kinase panel” (2012).
